Among all 420,000 compounds or so, about 64,000 (15%) were called active. Another 27% or so got no clear call; they are omitted. A selection follows. A number with no mark means an inactive call. Calls come from the whole dose curve; as a rule, active = well fitted inhibition curve with a large enough effect; inconclusive = small, poorly fitted or top-dose-only effect; inactive = flat fitted curve, though single readings scatter.
Experiment: qHTS for Inhibitors of human tyrosyl-DNA phosphodiesterase 1 (TDP1): qHTS in cells in absence of CPT; note: nearly all actives have a fitted effect of over 55% in size
Details: DT40 Tdp1-/- hTDP1 cells, no CPT, ATP luminescence, 48 h; activity change, negative = growth inhibition: at 46.2 µM (top of the series)
Summary of the method: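 Cells were dispensed at 400 per well, compounds added by pin tool, plates incubated ≥48 hr at 37 °C, then CellTiter-Glo added for 30 min at room temperature before luminescence reading. Line: DT40 Tdp1-/- complemented with hTDP1; camptothecin omitted.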
With `COC1C[C@@H](O[C@@H]2C(C)C(=O)OC(C)C(C)C(O)C(C)C(=O)[C@@]3(CO3)CC(C)C(OC3OC(C)CC(N(C)C)C3O)C2C)OC(C)[C@@H]1O` (some centres not stated) the “activity change, negative = growth inhibition” value was -0.826%.
With `CCCc1nnc(NC(=O)c2cc(OC)cc(OC)c2)s1` the “activity change, negative = growth inhibition” value was -14.6%.
With `O=C(CCNS(=O)(=O)c1ccc(Br)s1)NCc1ccccc1Cl` the “activity change, negative = growth inhibition” value was -6.47%.
For `Cc1ccc2nc(NCCCNC(=O)c3cnccn3)c(C#N)cc2c1`, the “activity change, negative = growth inhibition” value was -1.12%.
With `CN(CC(=O)Nc1ccc(F)c(F)c1F)C(=O)C1CC(=O)N(C2CCCC2)C1` (configuration not stated) the “activity change, negative = growth inhibition” value was -24.1%.
For `Cc1nn(CCCC(=O)NCc2ccccc2Cl)c(=O)c2nccn12`, the “activity change, negative = growth inhibition” value was -16.9%.
For `CS(=O)(=O)N1CCN(CC(=O)NC2CCCC2)CC1`, the “activity change, negative = growth inhibition” value was -27.4%.
For `COc1ccc(CC(=O)Nc2c3c(nn2-c2cccc(Cl)c2)CS(=O)C3)cc1` (configuration not stated), the “activity change, negative = growth inhibition” value was -24.1%.
With `COC(=O)c1ccc(NC(=O)CSc2nnc(CNc3ccc(OC)cc3)n2C)cc1` the “activity change, negative = growth inhibition” value was -4.03%.
For `COCCNC(=O)c1ccc(N2CCC3(CC2)OCCO3)c([N+](=O)[O-])c1`, the “activity change, negative = growth inhibition” value was 6.61%.
In the case of `C=CCN(CC=C)S(=O)(=O)c1ccc(C(=O)Nc2sc3c(c2C(N)=O)CCCCC3)cc1`, the Potency is reported as 13 µM (active).
For `Nc1nonc1-n1nnc(C(=O)N/N=C/c2ccc(Cl)cc2)c1-c1ccc2c(c1)OCO2`, the “activity change, negative = growth inhibition” value was -9.73%.
With `O=C(NCCc1ccc2c(c1)OCCO2)c1cc2ccccc2o1` the Potency was 20.6 µM (active).
In the case of `O=C(CC(NCc1cccnc1)C(=O)O)Nc1ccc(O)cc1` (configuration not stated), the “activity change, negative = growth inhibition” value is reported as -3.74%.
With `O=C(Nc1ccc(Br)cn1)c1ccc([N+](=O)[O-])o1` the Potency was 5.17 µM (active).
With `Cc1oc2c(c1C(=O)N1CCOCC1)C(=O)c1ccccc1C2=O` the Potency was 2.59 µM (active).
In the case of `O=C1c2ccccc2C(=O)N1CCOc1ccc(F)cc1`, the “activity change, negative = growth inhibition” value is reported as -5.19%.
With `NC(=O)c1oc2ccccc2c1NC(=O)CS(=O)(=O)c1ccccc1` the “activity change, negative = growth inhibition” value was 14.4%.
For `Cc1ccc(OCCCC(=O)Nc2ccc(S(=O)(=O)Nc3cc(C)nc(C)n3)cc2)cc1`, the “activity change, negative = growth inhibition” value was -6%.
With `Cn1c(N)c(C(=O)COC(=O)c2ccc3ccccc3c2)c(=O)n(C)c1=O` the “activity change, negative = growth inhibition” value was -16.8%.
With `COc1ccc(CCNC(=O)CN(c2ccccc2)S(C)(=O)=O)cc1` the “activity change, negative = growth inhibition” value was -14.2%.
In the case of `CN1CCN(C(=O)/C(=C\c2ccc3c(c2)OCO3)NC(=O)c2cccs2)CC1`, the “activity change, negative = growth inhibition” value is reported as -3.25%.
In the case of `CC(=O)CSc1nnc(CSc2ncccn2)n1C1CCCCC1`, the “activity change, negative = growth inhibition” value is reported as -0.234%.
For `CCN(CC)S(=O)(=O)c1ccc(-c2cn3ccc(C)cc3n2)cc1`, the “activity change, negative = growth inhibition” value was -23.4%.
With `CCC1(C)Cc2c(sc3nc(SC)[nH]c(=O)c23)CO1` (configuration not stated) the “activity change, negative = growth inhibition” value was -2.82%.
For `C=CCn1c(CNC(=O)c2ccco2)nnc1SCC(=O)c1ccc(OC)cc1`, the “activity change, negative = growth inhibition” value was -17.9%.
For `CCc1ccc(NC(=O)c2ccc(Cn3cc([N+](=O)[O-])cn3)cc2)cc1`, the “activity change, negative = growth inhibition” value was -14.7%.
For `O=C(CCn1c(=O)oc2ccccc21)Nc1ccon1`, the “activity change, negative = growth inhibition” value was -1.36%.
For `Cc1cccc(OCC(=O)N(Cc2ccc(C(C)C)cc2)Cc2ccco2)c1C`, the Potency was 20.6 µM (active).
For `CCN1CCN(c2ncnc3c2cnn3-c2ccc(C)c(C)c2)CC1`, the Potency was 18.4 µM (active).
With `CCOc1c(CNCc2ccc(C(=O)O)cc2)cccc1OC` the “activity change, negative = growth inhibition” value was -12.9%.
For `COc1ccc(OC)c(S(=O)(=O)N(C)CC(=O)N2CCN(c3ccccc3)CC2)c1`, the “activity change, negative = growth inhibition” value was -2.97%.
With `CCC(C(=O)N1CCOCC1)n1c(C(=O)OC)cc2occc21` (configuration not stated) the “activity change, negative = growth inhibition” value was 1.19%.
With `COc1ccc(/C=C/C(=O)Nc2ccc(C34CC5CC(CC(O)(C5)C3)C4)cc2)cc1OC` the Potency was 1.3 µM (active).
For `COC(=O)c1cc(Oc2ccc(S(=O)(=O)N3CCOCC3)cc2[N+](=O)[O-])cc(C(=O)OC)c1`, the “activity change, negative = growth inhibition” value was -27.7%.
In the case of `CCCc1nc(SCC(=O)Nc2ccccc2OC)c2c(=O)n(C)c(=O)n(C)c2n1`, the Potency is reported as 23.1 µM (active).
In the case of `Cc1ccc(NS(=O)(=O)c2ccc(-c3ccc(=O)[nH]n3)o2)c(C)c1`, the “activity change, negative = growth inhibition” value is reported as 7.41%.
For `O=C1C=CC(=O)N1c1ccc(N2CCCCC2)cc1`, the Potency was 1.16 µM (active).
With `O=C(O)C#Cc1cccc2ccccc12` the “activity change, negative = growth inhibition” value was 4.33%.
In the case of `O=C(O)CC1S/C(=N\N=C/c2ccccc2O)N(c2ccc(O)cc2)C1=O` (configuration not stated), the “activity change, negative = growth inhibition” value is reported as -0.385%.
In the case of `COc1ccccc1CNc1nc2ccc(Cl)cc2n2cnnc12`, the “activity change, negative = growth inhibition” value is reported as -14.6%.
With `Cn1c(S(=O)(=O)O)nc2ccccc21` the “activity change, negative = growth inhibition” value was 21.1%.
With `CCCN1C(=O)C(NC(C)=O)c2cc(OC)ccc21` (configuration not stated) the Potency was 18.4 µM (active).
For `COc1ccc(N2CCC(N3CCN(C)C(CCO)C3)CC2)cc1` (configuration not stated), the “activity change, negative = growth inhibition” value was 25.1%.
In the case of `C=Cc1ccc(C(=O)N2CCCC(CCC(=O)N3CCN(c4ccccn4)CC3)C2)cc1` (configuration not stated), the “activity change, negative = growth inhibition” value is reported as -9.1%.
With `O=C(Nn1c(-c2ccccc2)nc2ccccc2c1=O)c1ccc([N+](=O)[O-])cc1` the “activity change, negative = growth inhibition” value was -6.88%.
In the case of `CC(=O)Nc1cc2ccc(OC(C)=O)cc2oc1=O`, the “activity change, negative = growth inhibition” value is reported as -20%.
For `O=C1CCCC2=C1C(c1cccs1)n1nc(SCc3ccccc3)nc1N2` (configuration not stated), the Potency was 14.6 µM (active).
With `Cn1cnnc1Sc1ccc(CN2CCN(C3CCCC3)C(CCO)C2)o1` (configuration not stated) the “activity change, negative = growth inhibition” value was 4.43%.
For `Cc1ccc(N2C(=O)C(Cc3ccccc3)NC2=S)cc1` (configuration not stated), the “activity change, negative = growth inhibition” value was -9.36%.
In the case of `Cn1cc(S(=O)(=O)Nc2ccc(Cl)cc2Cl)c(=O)n(C)c1=O`, the “activity change, negative = growth inhibition” value is reported as -8.43%.
For `COc1ccc2[nH]cc(CCNc3ncnc4ccc(-c5ccccc5CN(C)C)cc34)c2c1`, the “activity change, negative = growth inhibition” value was -24%.
For `Cc1ccc(/C=C2\SC(=S)N(CCC(=O)Nc3ccc(O)cc3)C2=O)cc1`, the “activity change, negative = growth inhibition” value was -12.5%.
In the case of `Cn1c(SCC(=O)N2CCCCC2)nc2c(c1=O)SCC2`, the “activity change, negative = growth inhibition” value is reported as 4.08%.
With `COc1ccccc1CCNC(=O)c1cnccn1` the “activity change, negative = growth inhibition” value was -12.8%.
For `O=C1c2ccccc2C(=O)N1c1ccc(S(=O)(=O)N2CCOCC2)c2ccccc12`, the Potency was “inactive”.
With `Fc1ccc(-c2ccc(CNCc3ccccn3)o2)cc1Cl` the Potency was 20.6 µM (active).
In the case of `CCOc1ccc(-c2cc3c(=O)n(CC(=O)NCc4ccc(OC)cc4)ccn3n2)cc1`, the “activity change, negative = growth inhibition” value is reported as -10.6%.
For `N#C/C=C/N1CCN(Cc2ccc3c(c2)OCO3)CC1`, the “activity change, negative = growth inhibition” value was -14.4%.
For `Cc1ccc(CN2CCN(Cc3ccc(OCCO)cc3)CC2CCO)o1` (configuration not stated), the “activity change, negative = growth inhibition” value was 9.04%.
For `Cc1c(Cl)cnc(NC(=O)COC(=O)c2ccc(S(=O)(=O)NCc3ccco3)cc2)c1Cl`, the “activity change, negative = growth inhibition” value was -8.95%.
For `CN(C(=O)c1cccc(NC(=O)Cc2cccc(NC(=O)C3CCCN(C(=O)C4CC4)C3)c2)c1)C1CCC1` (configuration not stated), the “activity change, negative = growth inhibition” value was -29.4%.
For `COc1ccccc1CNC(=O)COc1ccc(C)nc1[N+](=O)[O-]`, the “activity change, negative = growth inhibition” value was 0.843%.
In the case of `O=S(=O)(c1cccc(C(F)(F)F)c1)N1CCN(c2cnccn2)CC1`, the “activity change, negative = growth inhibition” value is reported as -22.1%.
In the case of `Cc1ccc(S(=O)(=O)NCCSC(C)(C)C)cc1`, the “activity change, negative = growth inhibition” value is reported as 3.06%.
With `COc1cc(NC(=O)c2noc3c2CSc2ccccc2-3)cc(OC)c1OC` the Potency was 8.2 µM (active).
In the case of `CN(C)C(CNC(=O)Cc1ccc([N+](=O)[O-])cc1)c1ccccc1` (configuration not stated), the “activity change, negative = growth inhibition” value is reported as 0.739%.
% is set by controls: 0 for no effect and ±100 for the full control effect; potency is the fitted concentration of half-maximal effect.
